# Test results reported in PubChem BioAssay (NCI).
# The panel holds about 83,000 compounds, 20% with a hit somewhere; the sample as a whole holds those more often.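 Single-dose data. Exposure time 48 hours. Values below 10 considered active.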 The source made the active and inactive calls.
# Tested on: SK-MEL-5 melanoma
# Assay: NCI-60 one-dose screen, 48 h (100 = growth as untreated, 0 = no growth, -100 = all killed)
# Details: 10 µM unless noted
# Procedure: Growth inhibition of the SK-MEL-5 human tumor cell line is measured as a screen for anti-cancer activity. Cells are grown in 96 well plates and exposed to the test compound for 48 hours. Compounds are tested at a single concentration, which is 10^-5 M for most compounds. The reported endpoint is percent growth (GI% or GIPRCNT), where numbers from 0 - 100% represent growth inhibition, and numbers from -100% - 0 represent cell death. For example, a value of 40 represents 60% growth inhibition. A value of 0 means no net growth occurred over the course of the experiment. A value of -40 indicates 40% of cells at the beginning of the experiment died by the end of the experiment. A value of -100 means all cells are dead at the end of the experiment.
# NCI-60 Human Tumor Cell Lines Screen was performed using the standard one-dose NCI protocol, which is described in more detail at https://dtp.cancer.gov/discovery_development/nci-60/default.htm.
# Compounds with GIPRCNT values below 10 were considered active. Activity score was based on GIPRCNT using the following formula: […]
# Score is 0 for GIPRCNT values of 100 or above, 50 for GIPRCNT values of 0, and 100 for GIPRCNT values of -100.
row,Structure (SMILES),growth
1,CC1=CCC[C@@H]2C1(C)CC[C@H](C)[C@@]2(C)CC1=CC(=O)C(SC(C)(C)C)=CC1=O (stereo not given in full),78.4% (inactive)
2,COc1cc(C2C3=C(COC3=O)N(CCO)c3cc4c(cc32)OCCO4)cc(OC)c1OC (stereo not given),-30.9% (active)
3,Nc1c(C(=O)Nc2ccccn2)sc2nc3c(cc12)C(O)CCC3 (stereo not given),20.3% (inactive)
4,COc1ccc(/C(C)=C(\c2ccc(Cl)cc2)c2ccc(OCCN3CCCC3)cc2)cc1,-63.2% (active)
5,CC(C)(C)c1cc(C=Nc2cccc(C(F)(F)F)c2)c(O)c(C(C)(C)C)c1,99.9% (inactive)
6,O=C(N/N=C/c1ccc([N+](=O)[O-])cc1)c1ccc2nc(-c3ccc(Cl)cc3)[nH]c2c1,2.58% (active)
7,O=C1CC2C=CCN2C=C1NC(=O)C1CCCCC1 (stereo not given),102% (inactive)
8,O=C1/C=C/[C@@H](O)[C@@H]2C[C@@H](O)C[C@H]2/C=C/CCC[C@H](CCOCc2ccccc2)O1,-88.3% (active)
9,Cc1cc(C)cc(Nc2ccc([N+](=O)[O-])c(NCCN3CCOCC3)n2)c1,-20.3% (active)
10,Cn1c(/C=C/[N+](=O)[O-])cc2ccccc21,47.2% (inactive)
11,CCN(C(=O)N1CCN(c2cc3c(cc2F)c(=O)c(C(=O)O)cn3C2CC2)CC1)c1nc(-c2ccc(C)cc2)cs1,-32.8% (active)
12,CC(C)=CC(=O)N[C@@H]1CC2CCC3C(CC[C@@]4(C)C3CC[C@@H]4C(C)N(C)C)[C@@]2(C)C[C@@H]1O (stereo not given in full),10.1% (inactive)
13,C=CCn1c(SCC(=O)Nc2ccc(C(=O)/C=C/c3cc(OC)c(OC)c(OC)c3)cc2)nnc1-c1cc(-c2ccc(OC)cc2)nc2ccccc12,94.9% (inactive)
14,CCOC(=O)c1ccc2c(c1)c1c(C)c3ccncc3c(C)c1n2C,-59.7% (active)
15,Cc1ccc(C(=O)c2ccc(CC(=O)N/N=C/c3ccc(O)cc3O)n2C)cc1,39.3% (inactive)
16,COc1cc2oc(-c3cccc(NC(=O)c4ccc5c(c4)OCO5)c3)cc(=O)c2c(OC)c1OC,16.4% (inactive)
17,Fc1ccc(CNc2c3ccccc3nc3ccccc23)cc1,42.5% (inactive)
18,CN(C)Cc1ccc(C(=O)Nc2ccc3ncnc(Nc4ccc(Oc5cccc(F)c5)c(Cl)c4)c3c2)cc1,-82.6% (active)
19,O=[N+]([O-])/C(=C\c1ccco1)c1ccccc1Cl,76.7% (inactive)
20,CCCCCCCC/C=C\CCCCCCCCOc1ccc(CC(=O)NCC[N+](C)(C)C)cc1,87.3% (inactive)

row,Structure (SMILES),growth
1,CC(C)CN1CC(C(=O)Nc2ccc3c(c2)-c2ccccc2C3)CC1=O (stereo not given),69.4% [50 µM] (inactive)
2,COc1ccc(C2=Nc3c(N)ncnc3NC(c3cccc(Nc4ccnc5cc(C(F)(F)F)ccc45)c3)C2)cc1 (stereo not given),51.8% (inactive)
3,Cc1[nH]c(/C=C/C(=O)c2ccc(C(F)(F)F)c(F)c2)c(C)c1C(=O)NCC(C)C,99.8% (inactive)
4,C=CCOC(=O)C1=C(C)NC(=O)NC1c1c(Cl)n(C)c2ccccc12 (stereo not given),102% (inactive)
5,COC(=O)c1c2c(n3ccc(C)cc13)C(=O)c1ccccc1C2=O,28.5% (inactive)
6,CC1=NN(c2ccc(Cl)cc2)CC1(C)N=O (stereo not given),95.4% (inactive)
7,Cc1cc(C)c(-c2c(O)c(Br)c(-c3c(C)cc(C)c(Br)c3C)c(O)c2Br)c(C)c1Br,1.69% (active)
8,CCCn1c(=S)sc2c1nc(C)n1c(Nc3ccccc3)nnc21,35% (inactive)
9,CCCCCCCCn1ccc2cc(NC(=O)Cn3cc(CN4CCN(CC)CC4)nn3)ccc21,78.1% (inactive)
10,O=C(Nc1ccc(F)cc1)Nc1ccccc1CNc1nc(Nc2ccc(OCCN3CCCC3)cc2)ncc1Cl,44.9% (inactive)
11,NC(=O)c1ccc(NC(=O)c2oc3ccccc3c2-c2cnn(-c3ccccc3)c2)cc1,4.65% [50 µM] (active)
12,CN(C)c1ccc(-c2cc(-c3ccc(Nc4nc(Nc5ccc(Cl)cc5)nc(Nc5ccc(Cl)cc5)n4)cc3)nc(N)c2C#N)cc1,66.7% (inactive)
13,N#C/C(=C\c1ccc(Br)cc1)c1cc2ccccc2[nH]1,97.4% (inactive)
14,COc1ccc2cc(-c3ccc(-c4ccc(C(=N)N)s4)s3)ccc2c1,95.1% (inactive)
15,N=c1c2c(=N)n3c(nc2nc2n1-c1ccccc1Sc1ccccc1-2)sc1cc(Cl)ccc13,-12.8% (active)
16,O=C(CSc1nnc2sc(Nc3cccc(Cl)c3)nn12)c1ccc(F)cc1,98.5% (inactive)
17,N#Cc1nc(-c2ccc(F)cc2)oc1S(=O)(=O)N1CCN(c2ccc(F)cc2)CC1,93.1% (inactive)
18,O=C(N/N=C/c1ccc(Cl)cc1Cl)c1ccc2nc(-c3ccc(Cl)cc3)[nH]c2c1,36.2% (inactive)
19,COC(=O)C1=Nc2ccc(F)cc2/C1=C\c1sc(Nc2ccc(O)cc2)nc1O,60.3% (inactive)
20,CCOC(=O)c1c(NC(=O)CSc2n[nH]c3nc4ccccc4n23)sc(CC)c1C,98% (inactive)
